The source made the active and inactive calls.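 The calls were made as follows: active = GFP response vs DMSO above 150% with enough events counted; inconclusive = fewer than 70 events counted for a yeast strain; inactive = the rest.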

Results on six compounds are retold here after PubChem BioAssay AID504321 (NMMLSC, 2011).

This assay is described as follows: MEP2-GFP expression modulation in yeast, confirmation, flow cytometry, third cherry pick, S. cerevisiae (AID 504321).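 Also: median per-cell GFP fluorescence by flow cytometry across all yeast cells; ratio of sample to DMSO median GFP so 100% equals the DMSO level.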 To be noted: S. cerevisiae MEP2-GFP strain, 3 h, at 10 µM, stronger effect = higher value. (Flow cytometry measures light scatter and fluorescence of single cells or particles in a stream.)
Consider `CN(C)C(=O)Oc1ccc(Cl)c2cccnc12`, for which the GFP response vs DMSO was 110% (inactive).

For `Cc1ccc2c(c1N)C(=O)c1ccccc1C2=O`, the GFP response vs DMSO was 103% (inactive).

Take `CN(C)C(=O)Oc1ccnc2cc(Cl)ccc12`: the GFP response vs DMSO is 108% (inactive).

On to `CN1CCN(c2ncnc3ccc(Br)cc23)CC1`, for which the GFP response vs DMSO is 101% (inactive).

On to `C/C(O)=C(\C#N)C(=O)Nc1cc(Br)ccc1Br`, for which the GFP response vs DMSO was 112% (inactive).

As to `CCN1CCN(c2ncnc3ccc(Br)cc23)CC1`, the GFP response vs DMSO is 112% (inactive).
